Most compounds without a hit are left out; they make up all but 3.5% or so of the library.
BoNT-A LC inh2 = inhibitors of Botulinum neurotoxin A light chain protease. multiplex microsphere protease substrate cleavage, flow cytometry. inhibition, % at 10 µM. hit rate 0.17% among 360,000; further: plate controls were buffer without enzyme for full effect and enzyme alone for no effect
BoNT F protease = blocks Botulinum neurotoxin F light chain protease | inhibition, % at 10 µM | hit rate 0.22% among 360,000 | Multiplex microsphere protease cleavage assay, flow cytometry | AID 588497; in the data active means inhibition above about 35%, passing the limit was not always enough; inconclusive means no clear call, values can overlap the other calls; further: plate controls were buffer without enzyme for full effect and enzyme alone for no effect
BH1578 lux ind = quorum light induction in luxS cqsA deficient V. cholerae. activation, % at 18.7 µM. hit rate 0.16% among 350,000. V. cholerae BH1578 lux reporter, luminescence, 6 h; in the data active means activation mostly above about 9.7%, no sharp cut-off; inconclusive means no clear call, values can overlap the other calls; inactive means mostly below about 3.7%
Anthrax LF prot = inhibitors of Bacillus anthracis lethal factor protease; AID 588501; inhibition, % at 10 µM; multiplex microsphere protease cleavage assay, LF; P15917; hit rate 0.12% among 360,000; further: plate controls were buffer without enzyme for full effect and enzyme alone for no effect
Target sequence (P15917 whole entry, looked up): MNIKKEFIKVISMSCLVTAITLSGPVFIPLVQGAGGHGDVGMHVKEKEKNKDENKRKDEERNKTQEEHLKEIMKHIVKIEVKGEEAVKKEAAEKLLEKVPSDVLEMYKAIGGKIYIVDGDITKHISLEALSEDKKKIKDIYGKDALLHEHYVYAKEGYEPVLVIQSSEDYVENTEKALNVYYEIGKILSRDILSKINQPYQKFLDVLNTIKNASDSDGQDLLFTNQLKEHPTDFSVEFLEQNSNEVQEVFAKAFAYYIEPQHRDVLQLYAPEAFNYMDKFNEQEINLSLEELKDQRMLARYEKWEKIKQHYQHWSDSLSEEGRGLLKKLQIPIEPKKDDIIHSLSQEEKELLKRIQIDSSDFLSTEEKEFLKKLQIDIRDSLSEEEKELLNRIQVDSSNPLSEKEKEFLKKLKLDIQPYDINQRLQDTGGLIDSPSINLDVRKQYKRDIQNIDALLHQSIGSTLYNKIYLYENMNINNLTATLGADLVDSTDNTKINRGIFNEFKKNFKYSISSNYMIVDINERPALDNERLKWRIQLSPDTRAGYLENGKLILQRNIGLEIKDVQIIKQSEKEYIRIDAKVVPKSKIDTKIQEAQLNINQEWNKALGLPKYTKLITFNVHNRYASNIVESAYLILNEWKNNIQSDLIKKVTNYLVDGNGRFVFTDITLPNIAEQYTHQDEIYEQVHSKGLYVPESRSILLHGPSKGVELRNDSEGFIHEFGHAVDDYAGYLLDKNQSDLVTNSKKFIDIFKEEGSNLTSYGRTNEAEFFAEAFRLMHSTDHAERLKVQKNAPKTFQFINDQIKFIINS
Autofluor counter = counter-screen for toxin protease inhibitors: compound fluorescence; compound autofluorescence counterscreen, microsphere flow cytometry; stronger effect = higher value; hit rate 3.1% among 360,000; fluorescence intensity (concentration not given with the values); in the data active means fluorescence intensity above about 16000; inconclusive means no clear call, values can overlap the other calls
An asterisk follows results filed as active; i = inactive; ? = inconclusive; nt = not tested or not shown. Unless noted, no stated cut-off is given here; in the data, active means inhibition above about 30%; inconclusive means no clear call, values can overlap the other calls; inactive means below that.

SMILES	BoNT-A LC inh2	BoNT F protease	BH1578 lux ind	Anthrax LF prot	Autofluor counter
Cc1ccc(N2CCN(C(=O)N3CCCC3)CC2)cc1C	0.0	2.3	i	-3.2	16586*
COC(=O)c1cccc(NC(=O)CC2C(=O)NCCN2C(=O)c2ccc(F)cc2F)c1 (configuration not stated)	-0.3	4.2	-0.5	0.9	5309
CCOC(=O)c1c(C)[nH]c(C(=O)COC(=O)C(C)N2C(=O)C3CCCCC3C2=O)c1C (configuration not stated)	-7.8	-8.7	-0.1	-3.1	24956*
CCC(OC(=O)CCc1nc2ccccc2[nH]c1=O)C(=O)c1ccccc1 (configuration not stated)	-2.7	-7.8	-2.0	-4.0	17407*
CCOC(=O)C1CCCN(Cc2ccccc2OCC)C1 (configuration not stated)	2.7	0.3	-0.2	-4.1	19086*
NS(=O)(=O)c1ccc(CNC(=O)c2csc3c2CCCC3)cc1	0.5	-3.4	-0.5	-0.9	4944
COc1cc(C(=O)N2CCCC(c3nc(-c4cccs4)no3)C2)cc(OC)c1OC (configuration not stated)	-4.9	-4.1	0.0	-8.6	17019*
Cc1ccc(CN2CC(C(=O)N(CC(C)C)c3c(N)n(Cc4ccccc4)c(=O)[nH]c3=O)CC2=O)cc1 (configuration not stated)	0.3	-9.0	-1.1	-6.6	3547
CCn1cc(/C=C(/C#N)S(=O)(=O)c2ccccc2)cn1	-1.4	-3.3	0.5	-2.1	23211*
O=C(CCNC(=O)c1ccc(Br)o1)NC1CCCC1	?	-0.3	-2.6	-1.6	16174*
O=C1C=C(O)C(n2cncn2)C(c2ccc3c(c2)OCO3)C1 (configuration not stated)	-0.9	-3.5	i	-2.6	4870
COc1ccc(S(=O)(=O)Nc2ccccc2C(=O)NCc2ccco2)cc1	0.6	-3.0	-6.0	-1.6	4460
CS(=O)(=O)c1cccc(-c2nnc(NC(=O)CCS(=O)(=O)c3ccccc3)o2)c1	1.8	3.5	i	-0.1	?
O=C(NC1CCCC1)C1C2C=CC(C2)C1C(=O)N1CCOCC1 (configuration not stated)	?	3.4	i	-1.6	21400*
CCOC(=O)C1CCN(C(=O)c2ccc(N3CCCC3=O)cc2)CC1	nt	nt	-0.3	nt	nt
Cc1cc(C)c(S(=O)(=O)Nc2ccc(Cl)cn2)c(C)c1	nt	nt	i	nt	nt
CC(C)(C)NC(=S)NC(C)(C)C	2.2	-18.9	0.3	-0.8	3488
CCOC(=O)c1c(C)n(C)c2ccc(OCC(O)CN(CC)CC)cc12 (configuration not stated)	-0.4	-12.1	nt	2.9	5998
CCOC(=O)N1CCN(C(=O)COc2ccc(S(=O)(=O)NCc3ccccc3)cc2)CC1	-1.1	-1.0	i	-2.5	17159*
Cc1cc(C)nc(SCCS(=O)(=O)Cc2ccc(Cl)cc2)n1	0.6	3.8	0.6	0.4	2097
O=c1[nH]c(SCc2ccccc2)nc2[nH]ncc12	-0.6	0.2	i	0.6	2233
CCNC(=O)c1sc(-c2ccccc2)nc1C	?	-3.8	i	0.6	21235*
COc1cccc(Oc2cnc(N)nc2-c2ccc(OC)cc2O)c1	-3.5	-34.3	2.2	-13.0	4564
O=C(c1ccc(COc2ccccc2[N+](=O)[O-])o1)N1CCCCCC1	2.3	26.5	0.6	-1.7	4550
Cc1ccc(-n2c3c(c(=O)[nH]c2=O)C(C(F)(F)F)(C(F)(F)F)NC(=O)N3)cc1	0.7	-0.7	i	1.4	16132*
SMILES	BoNT-A LC inh2	BoNT F protease	BH1578 lux ind	Anthrax LF prot	Autofluor counter
COc1ccccc1-c1ocnc1C(=O)N1CCN(S(=O)(=O)c2ccc(NC(C)=O)cc2)CC1	-0.4	-1.0	-0.2	-1.4	6118
CCCc1[nH]nc2c1C1(C(=O)N(Cc3ccccc3)c3ccccc31)C(C(=O)OC)=C(N)O2 (configuration not stated)	7.8	8.8	-2.4	-15.2	17223*
COC(=O)[C@H](CCSC)NC(=O)NCc1ccc(S(N)(=O)=O)cc1	-0.8	-8.5	i	-3.2	11406
O=C(Nc1ccccc1-c1nc2ccccc2s1)c1ccc(Br)o1	-0.3	-0.5	i	-3.3	23088*
Cc1cc(=O)n2nc(N3CCCC(C(=O)N4CCOCC4)C3)sc2n1 (configuration not stated)	-0.5	-0.9	i	4.6	2249
COc1ccc(OCC(O)CN2CCNCC2)cc1 (configuration not stated)	0.6	?	i	4.6	4068
COC(=O)c1cnc(SCc2ccc(Cl)cc2)n1C	-0.8	-0.6	0.9	5.2	4783
Cc1ccc(N2C(=O)CSC2c2c(F)cccc2Cl)cc1 (configuration not stated)	?	13.1	i	-10.8	17035*
O=C(CNC(=O)OCc1ccccc1)NCC(=O)Oc1ccc([N+](=O)[O-])cc1	-0.3	-5.0	nt	-6.3	4145
COC(=O)CN(c1ccc2c(c1)OCO2)S(C)(=O)=O	-3.3	-6.8	-0.6	0.7	24591*

Screening results: PubChem BioAssay, several laboratories
